Screens deposited in PubChem BioAssay by The Scripps Research Institute Molecular Screening Center.
An excerpt weighted towards active compounds, which were near 2.3% of everything screened.
M1 PAM parental = counter-screen for M1 PAMs: effect in parental CHO-K1 cells; hit rate 0.02% among 360,000; activation, % at 3 µM; AID 602247; ATP EC20, Fluo-8 calcium fluorescence; 0% at ATP EC20, 100% at ATP max;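 active = activation above the run cutoff, the mean activation of all test compounds plus 3 SD, cut at about 40% in these data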;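 note: peak over basal fluorescence ratio in a 140 s read after ATP addition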
CHO-K1 Ca antag = counter-screen for M1 antagonists: effect in parental CHO-K1 cells; ATP-induced calcium, Fluo-8 fluorescence; inhibition, % at 3 µM; hit rate 0.6% among 360,000; AID 602250;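 active = inhibition above a per-plate cutoff, the plate's mean sample inhibition plus 3 SD, cut at about 24% in these data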;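 note: 0% = DMSO plus EC80 ATP and 100% = DMSO alone without ATP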
CHO-K1 Ca ag = M1 agonist counterscreen hit in parental CHO-K1 cells. Fluo-8 calcium fluorescence; scaled to maximal ATP response, vehicle zero. activation, % at 3 µM. hit rate 0.48% among 360,000. AID 602248; in the data active = activation above about 15%;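 note: untransfected CHO-K1 host cells lacking M1 receptor as counterscreen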
M1 ag = activates human CHRM1 receptor; hit rate 0.33% among 360,000; activation, % at 3 µM; CHO-K1 hM1, Fluo-8 calcium fluorescence, agonist mode; 0% DMSO, 100% acetylcholine EC100; P11229; AID 588814;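 active = activation above the run's mean compound activation plus 3 SD, cut at about 16% in these data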;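 note: peak over basal fluorescence ratio within a 140 s kinetic read after compound addition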
Target sequence (P11229 whole entry, looked up): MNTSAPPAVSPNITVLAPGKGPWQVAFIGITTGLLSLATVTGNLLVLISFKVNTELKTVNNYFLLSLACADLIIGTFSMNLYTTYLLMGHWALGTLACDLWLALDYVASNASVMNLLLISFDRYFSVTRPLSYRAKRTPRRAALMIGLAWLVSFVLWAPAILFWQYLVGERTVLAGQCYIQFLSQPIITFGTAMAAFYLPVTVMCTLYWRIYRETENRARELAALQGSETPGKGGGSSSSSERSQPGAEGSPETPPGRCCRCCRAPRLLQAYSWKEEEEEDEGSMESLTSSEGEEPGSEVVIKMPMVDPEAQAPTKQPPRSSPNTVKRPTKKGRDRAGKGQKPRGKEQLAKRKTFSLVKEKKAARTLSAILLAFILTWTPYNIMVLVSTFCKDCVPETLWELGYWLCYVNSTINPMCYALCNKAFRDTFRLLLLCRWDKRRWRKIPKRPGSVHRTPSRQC
M1 antag = blocks human M1 muscarinic receptor. CHO-K1 hM1, Fluo-8 calcium fluorescence, ACh EC80 antagonist. inhibition, % at 3 µM. hit rate 1.3% among 360,000. AID 588852;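 active = percent inhibition above its own plate's cutoff, namely the mean of that plate's compound wells plus 3 SD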;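 note: peak over basal fluorescence ratio during 140 s after agonist addition; 0% = ACh EC80 plus DMSO and 100% = DMSO alone without agonist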
CHRM1 PAM = positive allosteric modulators of human M1 muscarinic receptor; CHO-K1 hM1, Fluo-8 calcium fluorescence, ACh EC20; 0% = ACh EC20, 100% = maximal ACh; AID 588819; activation, % at 3 µM; P11229; hit rate 0.088% among 360,000; in the data active = activation above about 19%, passing the limit was not always enough
* marks the source's active call; other numbers are inactive results.

SMILES | M1 PAM parental | CHO-K1 Ca antag | CHO-K1 Ca ag | M1 ag | M1 antag | CHRM1 PAM
FC(F)Oc1ccc(NC(=S)N2CCc3ccccc32)cc1 | 13 | -2 | 2 | -9 | -5 | 3
O=C(CN1CCCC1)NC(c1ccccc1)c1ccccc1 | -13 | 10 | 0 | -8 | 69* | -26
CC1(C)CC(=O)c2c(O)cc(OCc3ccc(Br)cc3)cc2O1 | 27 | -20 | 2 | -7 | -3 | 0
C=CCN1C(=O)NC(c2ccc(OC)cc2)(C(F)(F)F)S/C1=C(\C#N)c1nnc(N2CCOCC2)n1-c1ccccc1 (stereo not given) | 25 | -10 | 3 | 19* | -8 | 5
CN(C(=O)CSc1nc2[nH]ncc2c(=O)[nH]1)c1ccccc1 | -13 | -3 | 0 | 3 | -13 | 20
O=C(Nc1nc(-c2ccccc2)cs1)c1ccc2c(=O)n3c(nc2c1)CCCCC3 | 8 | 5 | 8 | -1 | 33* | -27
Cc1oc(-c2ccc(Cl)cc2)nc1CS(=O)CC(=O)NCCN1CCCC1 (stereo not given) | -4 | 25* | 0 | -11 | -2 | 0
CCOC(=O)CSc1nc2sc3c(c2c(=O)n1-c1ccc(OCC)cc1)CCN(C)C3 | 1 | -6 | -1 | -6 | -7 | 9
CCn1cc(/C=C(\NC(=O)c2ccc(OC)c(OC)c2)C(=O)NCCCN2CCOCC2)c2ccccc21 | -13 | 1 | 0 | 3 | -12 | 23
CCOC(=O)C1CCCN(CCc2ccccc2)C1 (stereo not given) | 6 | -5 | 1 | 18* | 49* | -12
O=C(c1cccc(Cl)c1)N1CCN(Cc2ccc3c(c2)OCO3)CC1 | 0 | -3 | 0 | -6 | -3 | -2
COC(=O)c1ccc(OC(=O)CCc2cc(OC)c(OC)c(OC)c2)cc1 | 16 | -15 | 16* | 0 | -4 | 10
CC(C)CC(O)(c1ccccc1)C(CN1CCOCC1)c1ccccc1 (stereo not given) | 10 | -16 | 0 | -3 | -3 | 1
Cc1ccc(-c2c[n+](CC(=O)OCc3ccccc3)c3n2CCC3)cc1 | -1 | 3 | 0 | -8 | 6 | -9
COc1ccc(Br)cc1C(=O)Nc1ccccc1N1CCN(C(=O)c2ccccc2)CC1 | -11 | 2 | 0 | 0 | -2 | 12
Cc1ccc(NS(=O)(=O)c2ccc(-n3cccn3)cc2)cc1C | 6 | -11 | 8 | -1 | 28* | -17
CCOC(=O)N1CCN(Cc2c(O)ccc3ccccc23)CC1 | -7 | -3 | 16* | 4 | -5 | 2
COc1ccc(N(CC(=O)Nc2ccc(F)c(Cl)c2)S(=O)(=O)c2c(C)noc2C)cc1 | -6 | 26* | 0 | -1 | 0 | 4
COc1ccc(CCNC(=O)C2CC(O)CN2S(=O)(=O)c2ccc(Cl)cc2)cc1OC (stereo not given) | -20 | 7 | 0 | 11 | 8 | 18
CCCCOc1ccc(C(=O)N/C(=C\c2ccc(OC)cc2)C(=O)OCc2ccco2)cc1 | 23 | -19 | 16* | -3 | -6 | 2
CCCC(O)(c1ccc(Cl)cc1)C(CN1CCOCC1)c1ccccc1 (stereo not given) | 0 | 0 | 0 | -8 | 61* | -21
O=C(COc1cccc(Cl)c1)Nc1ccc2c(c1)CCC2 | 1 | -2 | 0 | -11 | -3 | 1
O=C(c1[nH]c(C(F)(F)F)nc1-c1ccccc1)N1CCN(c2ncccc2C(F)(F)F)CC1 | 0 | 5 | 2 | 1 | -29 | -1
Cc1ccc(S(=O)(=O)N/N=C\C=C\c2ccccc2)cc1 | -6 | 3 | 0 | 0 | -9 | 9
COc1ccccc1OCCCCOc1ccccc1C(C)=O | 7 | 5 | 12 | -5 | 13 | -16
SMILES | M1 PAM parental | CHO-K1 Ca antag | CHO-K1 Ca ag | M1 ag | M1 antag | CHRM1 PAM
C=CC(=O)Nc1ccc(N(C)c2ccnc(Nc3ccc(N4CCN(C)CC4)cc3)n2)cc1 | 17 | -6 | 0 | -11 | 56* | -32
Cc1ccc(C(=O)CSC2=C(C#N)C(c3ccco3)CC(=O)N2)c(C)c1 (stereo not given) | 16 | 1 | 16* | 37* | 12 | -9
CCOC(=O)CCNCc1ccc(F)cc1 | 9 | -12 | 1 | -2 | 40* | -10
COc1ccc(Br)cc1C=NNS(=O)(=O)c1ccc(C)cc1 | -7 | 20 | 0 | 1 | 33* | -19
CC(NC(=O)c1ccc(Cl)cc1Cl)C(c1ccccc1)N1CCOCC1 (stereo not given) | 16 | 9 | 1 | -13 | -11 | 11
Cc1ccc(-n2ncc(C#N)c2/N=C/N2CCN(C)CC2)cc1 | 20 | -7 | 1 | -7 | -8 | -6
O=C(Cc1n[nH]c(=O)c2ccccc12)OCC(=O)c1ccc(OC(F)F)cc1OC(F)F | -13 | 0 | 2 | 2 | -5 | 1
CCCc1ncc(C(O)(c2ccccc2)c2ccccc2)n1C | 18 | -4 | 1 | -13 | 94* | -32
O=C(Nc1ccc(OC(F)(F)F)cc1)Nc1cccc([N+](=O)[O-])c1 | -1 | 23 | 16* | 2 | 34 | -14
COC(=O)C1CCN(C(=O)CN(C)Cc2ccc(C(C)(C)C)cc2)CC1 | 7 | 4 | 0 | -11 | 34* | -25
OCCC1CN(Cc2ccsc2)CCN1C1CCCC1 (stereo not given) | 4 | -16 | 1 | -7 | 43* | -2
COc1cccc(-c2ccc(NC(=O)C3CCCN(Cc4cnn(C)c4C)C3)cc2)c1 (stereo not given) | 16 | -24 | 2 | -14 | -15 | 1
COc1ccc(C(=O)c2c(-c3cccc(C)c3)oc3ccc(N4CCOCC4)cc23)cn1 | 16 | -17 | -1 | -6 | -1 | 1
COc1ccc2noc3c2c1C(=O)c1ccccc1-3 | -28 | 26* | 22* | 72* | 22 | -26
O=C1CC(=C(c2ccccc2)c2ccccc2)C(=O)N1CCCCN1CCN(c2ccccc2)CC1 | 15 | -13 | 0 | -5 | 73* | -22
O=C(Nc1cccc(Cl)c1)OCCOCCOC(=O)Nc1cccc(Cl)c1 | 5 | -11 | 1 | -2 | 5 | -5
CC1=C(Sc2ccccn2)C(=O)NC(C)(C)C1 | -6 | 27* | 0 | -2 | 4 | 0
O=C(O)CCCNC(=O)Cc1ccccc1 | -2 | 1 | 0 | 0 | -9 | 6
CCC(=O)N1CCC(C)(C(=O)NCc2ccc(F)cc2)C1 (stereo not given) | 21 | -13 | 1 | -6 | 2 | -3
COc1ccc(C(=O)C2CCCN(Cc3ccc(C#CCCO)cc3)C2)cc1F (stereo not given) | -11 | 4 | 1 | -13 | 58* | -33
